Test results reported in ChEMBL document CHEMBL3988442, “University of Dundee, Small-Polar-MMV Screening Library” (2021).
Among all 69,000 compounds or so, about 420 (0.61%) showed an effect of 50% or more. The full list was thinned out, with strong results kept by preference.

Target: T1, Histidine--tRNA ligase (Leishmania infantum) (UniProt A4I591)
T1 sequence (whole entry): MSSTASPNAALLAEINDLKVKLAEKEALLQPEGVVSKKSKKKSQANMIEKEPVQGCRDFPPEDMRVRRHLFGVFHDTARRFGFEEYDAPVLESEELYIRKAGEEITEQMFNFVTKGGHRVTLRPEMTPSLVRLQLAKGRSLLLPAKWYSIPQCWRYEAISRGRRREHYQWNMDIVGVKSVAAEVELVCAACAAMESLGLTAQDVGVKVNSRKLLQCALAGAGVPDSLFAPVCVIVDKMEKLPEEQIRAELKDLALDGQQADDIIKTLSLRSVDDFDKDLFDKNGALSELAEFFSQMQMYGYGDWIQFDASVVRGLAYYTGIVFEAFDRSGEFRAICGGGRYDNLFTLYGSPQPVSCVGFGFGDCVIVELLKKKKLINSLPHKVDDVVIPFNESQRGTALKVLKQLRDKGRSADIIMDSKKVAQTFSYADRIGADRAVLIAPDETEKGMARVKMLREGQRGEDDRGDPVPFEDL
Experiment: Leishmania infantum Histidine tRNA synthetase (LdHisRS)
Assay type: functional
Parameters: scale not given: in the data most compounds retested in dose-response had high values
Settings: 30 µM

| SMILES | Percent Effect [%] |
| --- | --- |
| Cc1cccc(C)c1OCC(=O)Nc1cccn(C)c1=O | 21 |
| Cc1cc(C(=O)NCC(F)(F)F)c2c(C3CCNCC3)noc2n1 | 19.3 |
| O=C(C1CCC1)N1CCN(Cc2ccccc2F)[C@H]2CS(=O)(=O)C[C@H]21 | 23.3 |
| Cc1nc(COC[C@@]23CCC[C@@H]2CN(Cc2nccs2)C3)cs1 | 15.8 |
| CCCC(=O)Nc1ccc2c(c1)C1(CCOCC1)CN2CCOC | 35.1 |
| CC(=O)Nc1ccc2nc(-c3nccn3C[C@@H]3CCCO3)ccc2c1 | 51.1 |
| CN(Cc1ccsc1)C(=O)Nc1ccc(S(C)(=O)=O)cc1 | 11.9 |
| Cc1ccc(N2CCCC(N(C)c3nn4cc(C)nc4s3)C2)nn1 (stereo unspecified) | 15.9 |
| Cc1ccc(-c2noc(CN3CCc4nn(C)c(=O)cc4C3)n2)cc1 | 70.7 |
| CCOC(=O)[C@]12CCCN(Cc3nccs3)C[C@H]1CN(C(C)=O)C2 | 10.7 |
| c1cnc(N2CCO[C@H]3[C@H](OCc4cccnc4)CC[C@@H]32)nc1 | -9.73 |
| COc1ccccc1C1(CNCc2ccc(C#N)cc2)CCOCC1 | 60.4 |
| Cc1nc(CN2CCc3nc(NC(C)C)nc(C)c3C2)cs1 | 47.9 |
| CNC(=O)CN1CC[C@H]2CN(C(=O)c3ccc(C)cc3)C[C@H]2C1 | 9.72 |
| Cc1[nH]ccc1C(=O)N1C[C@H]2CC[C@@H]1CN(S(=O)(=O)N(C)C)C2 | 16.1 |
| CCN(Cc1ccc2cccc(O)c2n1)CC1CCCO1 (stereo unspecified) | 74 |

| SMILES | Percent Effect [%] |
| --- | --- |
| COc1ccccc1N1CCC(CNCc2cccc(OC)c2OC)C1 (stereo unspecified) | 59.5 |
| Cc1ccoc1C(=O)N1CC[C@@H]2O[C@@H](C)C[C@H]2C1 | 12.3 |
| COCCN1CCO[C@@H]2CN(Cc3sccc3C)C[C@@H]2C1 | 0.84 |
| CCn1nc2c(cc1=O)CN(Cc1nc3ccccc3o1)CC2 | 12.9 |
| Cc1cc(C(=O)NCC(C)C)c2c(C3CCCN3)noc2n1 (stereo unspecified) | 4.14 |
| CNC(=O)N1C[C@H]2C[C@H](C(=O)Nc3ccccc3)[C@@H](C1)O2 | 19.6 |
| O=C(C1=NN(Cc2ccccc2)c2ccccc2S1(=O)=O)N1CCCC1 | 53.9 |
| O=C(NCc1ccccn1)[C@@]12CCO[C@@H]1CCN(c1ncccn1)C2 | 15.4 |
| O=C([C@H]1CCS(=O)(=O)[C@@H]2CN(CCc3ccccc3)C[C@H]12)N1CCCC1 | 17.6 |
| O=C(NCC1CC1)[C@H]1C[C@@H]2CN(S(=O)(=O)Cc3ccccc3)C[C@H]1O2 | -0.73 |
| CCCn1nc2c(cc1=O)CN(Cc1c(C)noc1C)CC2 | 27.3 |
| Cn1ncc2c1NC(=O)CC2c1ccccc1Cl (stereo unspecified) | 14.3 |
| CCCc1nc(CNC2(c3nccs3)CCCC2)cs1 | 15.1 |
| Cc1cnc(N2C[C@@H]3CN(Cc4ccco4)CCC[C@]3(C(=O)O)C2)nc1 | 19.4 |
| Cc1ccc(C)c(OC(C)C(=O)Nc2cccnc2)c1 (stereo unspecified) | 0 |
